{"source": "ChEMBL document CHEMBL5724796", "about": "“Tm Shift (DSF) assay results for EUbOPEN Chemogenomics Library” (2024)", "note": "Non-standard residues stand in square brackets, D forms with d. Residues, ends and D or L forms follow the SMILES beside them. *: point of attachment. Benzoyl(4-tBu) = CC(C)(C)c1ccc(C(=O)*)cc1; Lys(Et2) = CCN(CC)CCCC[C@H](N)C(=O)O"}
{"target": "Bromodomain-containing protein 4 (Homo sapiens) (UniProt O60885)", "settings": "Compound concentration 20.0 uM", "units": {"ΔTm": "°C"}}
{"smiles": "CCS(=O)(=O)N1CC(CC#N)(n2cc(-c3ncnc4[nH]ccc34)cn2)C1", "ΔTm": -1.2}
{"smiles": "C[C@H]1CO[C@@H]2Cn3cc(C(=O)NCc4ccc(F)cc4F)c(=O)c(O)c3C(=O)N12", "ΔTm": -2.15}
{"smiles": "CN(C)CCCNC(=O)c1ccc(-c2cc(O)c3ncccc3c2)cc1", "ΔTm": 1.76}
{"smiles": "COC[C@H](NC(=O)c1ccn(S(C)(=O)=O)c1)C(=O)Nc1nc(-c2cccc(-c3ccn(C)n3)c2)cs1", "ΔTm": -0.81}
{"smiles": "Cc1c(Nc2ccc(S(=O)(=O)N3CCN(C)CC3)cc2F)nc2ccc(-c3cnn(C4CC4)c3)cn2c1=O", "ΔTm": -2.59}
{"smiles": "COc1cc(C(=O)NCC2(N(C)C)CCCC2)cc(OC)c1OCc1ccccc1", "ΔTm": -1.07}
{"smiles": "COc1ccc(-c2ccc(-c3cn(C(=O)N4CCCCC4c4ccccc4)nn3)cc2)cc1", "note": "(stereo unspecified)", "ΔTm": -2.64}
{"smiles": "OC[C@H]1O[C@@H](c2ccc(Cl)c(Cc3ccc(O[C@H]4CCOC4)cc3)c2)[C@H](O)[C@@H](O)[C@@H]1O", "ΔTm": -2.67}
{"target": "Cyclin-dependent kinase 2 (Homo sapiens) (UniProt P24941)", "settings": "Compound concentration 20.0 uM", "units": {"ΔTm": "°C"}}
{"smiles": "O=C(CCCCCCNC(=O)c1cnc(N(c2ccccc2)c2ccccc2Cl)nc1)NO", "ΔTm": 0.09}
{"smiles": "O=C1Nc2ccccc2C2(CCN(CC(Cc3ccccc3)Nc3nc4ccc(F)cc4s3)CC2)N1", "note": "(stereo unspecified)", "ΔTm": -0.52}
{"smiles": "C[C@@H]1CN(Cc2ncccn2)C[C@H]1c1nc2c(cnn2C2CCOCC2)c(=O)[nH]1", "ΔTm": 0.17}
{"smiles": "CNCCCN1c2ccccc2CCc2ccccc21", "ΔTm": -0.16}
{"smiles": "O=C(NCc1ccc(Cl)cc1)C1CCN(S(=O)(=O)c2cc(Cl)cc(Cl)c2)CC1", "ΔTm": 0.17}
{"smiles": "COCCOCCn1nc2c(c1C)-c1c(Cl)ccc3c1c(C)c(C(=O)O)n3CCCOc1cc(cc3c(F)c(Cl)ccc13)CCc1cc(nn1C)CSC2", "ΔTm": -3.85}
{"smiles": "O=c1[nH][nH]c(=O)c2cc(OCc3ccccc3F)ccc12", "ΔTm": 0.72}
{"smiles": "CCN(CC)CCCC[C@H](NC(=O)[C@H](CC(C)C)NC(=O)[C@H](C)NC(=O)[C@H](Cc1ccccc1)NC(=O)c1ccc(C(C)(C)C)cc1)C(=O)N[C@@H](CO)C(=O)OC", "note": "({Benzoyl(4-tBu)}-FAL[Lys(Et2)]S-OMe)", "ΔTm": -0.26}
{"smiles": "Cc1cc(-c2ccccc2)cc(C(=O)NNS(=O)(=O)c2ccccc2)c1F", "ΔTm": -3.62}
{"smiles": "COc1ccc([C@@H]2CNC(=O)C2)cc1OC1CCCC1", "ΔTm": 0.13}
{"smiles": "CC(C)[C@@H]1NC(=O)[C@H](Cc2ccc(O)cc2)NC(=O)[C@@H](CC(=O)O)NC(=O)S[C@@H](C(=O)O)NC(=O)[C@H]([C@H](C)O)NC(=O)[C@H](Cc2ccc(O)cc2)NC(=O)[C@H](Cc2c[nH]c3ccccc23)NC(=O)[C@H](CCCNC(=N)N)NC(=O)[C@H](Cc2c[nH]c3ccccc23)NC(=O)[C@H](C)NC(=O)[C@H](CO)NC(=O)[C@H](CCCNC(=N)N)NC(=O)[C@H]([C@H](C)O)NC(=O)[C@H](CC(N)=O)NC(=O)[C@H](Cc2ccc(O)cc2)NC1=O", "ΔTm": 0.11}
{"smiles": "COc1cc(Nc2ncc(F)c(Nc3ccc4c(n3)N(COP(=O)(O)O)C(=O)C(C)(C)O4)n2)cc(OC)c1OC", "ΔTm": 5.51}
{"smiles": "COC(=O)[C@H]1[C@H]2C[C@@H]3c4[nH]c5cc(OC)ccc5c4CCN3C[C@H]2C[C@@H](OC(=O)c2cc(OC)c(OC)c(OC)c2)[C@@H]1OC", "ΔTm": 0.11}
{"smiles": "O=C(CCCCCCNC(=O)c1cnc(N(c2ccccc2)c2ccccc2)nc1)NO", "ΔTm": 0.61}
{"smiles": "CCC[C@@H]1CNCc2c1[nH]c(=O)c(C#N)c2N1CCC2(CC1)CC2", "ΔTm": 0.24}
{"smiles": "Cc1ccc(F)c2cc(C(=O)N[C@@H]3CCC[C@H](N4CC[C@H](N(C)S(C)(=O)=O)C4)C3)[nH]c12", "ΔTm": 0.24}
{"smiles": "NC(=O)c1cc(F)cc2c1C(=O)N(C1CCN(C3CCC(F)(F)CC3)CC1)C2", "ΔTm": 0.02}
{"smiles": "CCCC[C@]1(CC)CS(=O)(=O)c2cc(CNC(CC(=O)O)CC(=O)O)c(OC)cc2[C@@H](c2ccccc2)N1", "ΔTm": -0.44}
{"smiles": "C[C@@H](Oc1ccc(S(C)(=O)=O)cc1C(=O)N1C[C@@H]2C[C@]2(c2cc(C(F)(F)F)on2)C1)C(F)(F)F", "ΔTm": 0.09}
{"smiles": "CCN(CC)C(=O)/C(C#N)=C/c1cc(O)c(O)c([N+](=O)[O-])c1", "ΔTm": 0.11}
{"smiles": "Cc1cc(C)c(CNC(=O)c2cc(Cl)c3c(c2C)O[C@@](C)([C@H]2CC[C@H](N(C)C)CC2)O3)c(=O)[nH]1", "ΔTm": 0.46}
{"smiles": "O=C(CCCCCCC(=O)Nc1ccc([C@H]2O[C@@H](CSc3nc(-c4ccccc4)c(-c4ccccc4)o3)C[C@@H](c3ccc(CO)cc3)O2)cc1)NO", "ΔTm": -1.26}
{"smiles": "Cc1ncc(Cl)cc1NCc1ccc(C(=O)N[C@@H](CC2CCCC2)C(=O)NC2CC2)s1", "ΔTm": -0.15}
